The record followed here is PubChem BioAssay (EPA / NIEHS).

Records with an inconclusive call do not appear. Activity calls are given as the source filed them. How the source made its calls, unless noted: active means hit-call score of the fitted dose curve at least 0.9, where 1 is the maximum; inactive means score below 0.9.

The nature of experiment [1]: ATG_PBREM_CIS: Attagene CIS-FACTORIAL HepG2 Assay for human Phenobarbital-responsive Enhancer Module (PBREM) (AID 2282955). Particulars: HepG2 PBREM cis-reporter, Attagene multiplexed transcription; actives raise or lower the signal. In outline:
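HepG2 cells transiently transfected with multiple cis-regulated reporter transcription units; endogenous factor activity at the PBREM element measured as reporter mRNA 24 h after dosing, via RT-PCR and capillary electrophoresis of fluorescent fragments; bidirectional fitting versus DMSO.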

The target of experiment [2] is Paired box protein Pax-6 (Homo sapiens) (UniProt P26367). Nature of the experiment: ATG_Pax6_CIS: Attagene CIS-FACTORIAL HepG2 Assay for human Paired Box 6 (PAX6) (AID 2282956). Particulars: HepG2 CIS-FACTORIAL PAX6 reporter transcription, RNA readout; actives raise or lower the signal. The gist of the method:
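Read-out is reporter transcript level, measured by RT-PCR with fluorescent primer extension and capillary electrophoresis after 24 h dosing of transfected HepG2 cells. Activity in either direction fitted relative to DMSO control.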

A short description of experiment [3]: ATG_PXRE_CIS: Attagene CIS-FACTORIAL HepG2 Assay for human Pregnane X Receptor Element (PXRE) (AID 2282957). Conditions: HepG2 Attagene CIS-FACTORIAL PXRE reporter, mRNA; actives raise or lower the signal. The gist of the method:
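Endogenous transcription factor activity in HepG2 was gauged through induction of reporter mRNA driven by a cis-regulating promoter element, sampled 24 h post-treatment. Activity was fitted in both directions against DMSO negative control.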

Experiment [4] is described as follows: ATG_RORE_CIS: Attagene CIS-FACTORIAL HepG2 Assay for human RAR-related Orphan Receptor Element (RORE) (AID 2282959). Conditions: HepG2 Attagene cis-factorial RORE reporter, mRNA; actives raise or lower the signal. In outline:
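HepG2 cells transiently transfected with multiple cis-element reporter transcription units, exposed to chemical for 24 h. Reporter mRNA quantified by RT-PCR, 6-FAM primer-extension labeling, HpaI digestion and capillary electrophoresis; bidirectional fit versus DMSO baseline.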

Experiment [5] can be described thus: ATG_Sox_CIS: Attagene CIS-FACTORIAL HepG2 Assay for human SRY-box transcription factor (SOX) (AID 2282960). Particulars: HepG2 Attagene cis-factorial SOX reporter, mRNA; actives raise or lower the signal. The gist of the method: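 HepG2 cells transiently transfected with cis-element-driven multiple reporter transcription units, dosed 24 h; reporter mRNA measured by RT-PCR, FAM labelling, HpaI digestion and capillary electrophoresis. Bidirectional fit versus DMSO baseline.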

Experiment [6] addresses Transcription factor Sp1 (Homo sapiens) (UniProt P08047). Nature of the experiment: ATG_Sp1_CIS: Attagene CIS-FACTORIAL HepG2 Assay for human Specificity Protein 1 (Sp1) (AID 2282961). Conditions: HepG2 Sp1 cis-reporter transcription, actives raise or lower the signal. The gist of the method:
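HepG2 cells transiently transfected with multiple reporter transcription units driven by cis-regulatory elements; Sp1-responsive reporter mRNA measured 24 h after dosing by RT-PCR and capillary electrophoresis fluorescence, fitted bidirectionally against DMSO baseline.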

Experiment [7] in a line: ATG_SREBP_CIS: Attagene CIS-FACTORIAL HepG2 Assay for human Sterol Regulatory Element Binding (SREBP) (AID 2282962). Particulars: HepG2 Attagene cis-factorial SREBP reporter, mRNA; actives raise or lower the signal. The gist of the method:
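Endogenous SREBP activity read as cis-element-driven reporter transcript in transiently transfected HepG2, 24 h post-dosing; quantified via RT-PCR plus capillary electrophoresis of fluorescent fragments. Gain or loss of signal fitted relative to DMSO baseline.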

Experiment [8] has as its target Signal transducer and activator of transcription 3 (Homo sapiens) (UniProt P40763). Nature of the experiment: ATG_STAT3_CIS: Attagene CIS-FACTORIAL HepG2 Assay for human Signal Transducer and Activator of Transcription 3 (STAT3) (AID 2282963). Particulars: HepG2, Attagene cis-factorial STAT3 reporter transcription; actives raise or lower the signal. In outline: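 Readout is reporter transcript quantified by RT-PCR and capillary electrophoresis, with 6-FAM primer extension and HpaI digestion. Total RNA is taken 24 h after dosing transiently transfected HepG2 carrying cis-regulated reporter units. Bidirectional fit against DMSO.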

Experiment [9] in a line: ATG_TA_CIS: Attagene CIS-FACTORIAL HepG2 Assay for human TA Basal Promoter (AID 2282964). Particulars: HepG2 Attagene CIS-factorial TA basal promoter reporter; actives raise or lower the signal. In outline: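 Read-out: fluorescent reporter-transcript fragments resolved by capillary electrophoresis after RT-PCR and HpaI digestion. Source: HepG2 cells carrying transiently transfected multi-reporter cis constructs, treated 24 h. Endpoint fitted bidirectionally relative to DMSO.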

Experiment [10] in a line: ATG_TCF_b_cat_CIS: Attagene CIS-FACTORIAL HepG2 Assay for human T-Cell-Factor with beta-catenin (TCF/b-cat) (AID 2282965). Particulars: HepG2 TCF/beta-catenin cis-reporter transcription, actives raise or lower the signal. The gist of the method:
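Measured: reporter mRNA in HepG2 transiently transfected with cis-promoter reporter units, 24 h after chemical addition. Fitting was bidirectional, DMSO as negative control.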

Experiment [11] can be described thus: ATG_TAL_CIS: Attagene CIS-FACTORIAL HepG2 Assay for human TAL Basal Promoter (AID 2282966).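 Further: background control endpoint measuring basal TAL promoter reporter mRNA not a specific factor.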 Conditions: HepG2 Attagene cis-factorial TAL promoter reporter; actives raise or lower the signal. The gist of the method:
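Endogenous transcription-factor activity is sensed in HepG2 cells through transfected cis-promoter reporter constructs. After 24 h dosing, reporter transcripts are quantified by RT-PCR and capillary electrophoresis. Gain or loss of signal is fitted relative to DMSO.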

The nature of experiment [12]: ATG_TGFb_CIS: Attagene CIS-FACTORIAL HepG2 Assay for human Transforming Growth Factor (TGF) (AID 2282967). Conditions: HepG2 Attagene CIS TGFb reporter, mRNA transcription; actives raise or lower the signal. In outline:
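Transient MRTU transfection of HepG2 (FuGene 6). Dose 24 h. TriZol RNA, oligo(dT) RT, PCR, 6-FAM primer extension, HpaI cut, CE. Bidirectional fit, DMSO = baseline.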

A short description of experiment [13]: ATG_VDRE_CIS: Attagene CIS-FACTORIAL HepG2 Assay for human Vitamin D Receptor Element (VDRE) (AID 2282968). Conditions: HepG2 VDRE cis-reporter transcription, actives raise or lower the signal. The gist of the method:
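Readout is VDRE-driven reporter mRNA reflecting endogenous factor activity in human HepG2 cells, sampled 24 h post-dose. Quantification used labelled RT-PCR products separated by capillary electrophoresis; bidirectional analysis relative to DMSO.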

Experiment [14] concerns the target Estrogen receptor (Homo sapiens) (UniProt P03372). In words: ATG_ERa_TRANS: Attagene TRANS-FACTORIAL HepG2 Assay for human Estrogen Receptor alpha (ERa) (AID 2282970; active means hit-call score of the fitted dose curve at least 0.9, where 1 is the maximum). Conditions: HepG2 Attagene TRANS ERa GAL4 reporter, mRNA. The gist of the method:
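Transfected HepG2 cells carrying GAL4-UAS-driven reporter units were dosed for 24 hours. Total RNA was reverse-transcribed, reporter sequences PCR-amplified, FAM-labelled, HpaI-digested and resolved by capillary electrophoresis. Increases over DMSO control defined activity.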

A short description of experiment [15]: ATG_M_19_TRANS: Attagene TRANS-FACTORIAL HepG2 Assay for M19 Transcription Factor (Internal Marker) (AID 2282974; active means hit-call score of the fitted dose curve at least 0.9, where 1 is the maximum). Conditions: HepG2 Attagene TRANS-FACTORIAL M19 internal marker reporter. In outline:
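HepG2 cells transiently transfected with multiple GAL4-UAS reporter transcription units were exposed to chemicals for 24 h. Reporter mRNA was read by RT-PCR, 6-FAM primer extension, HpaI digestion and capillary electrophoresis; gain of signal fitted relative to DMSO.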

Experiment [16] in a line: ATG_GAL4_TRANS: Attagene TRANS-FACTORIAL HepG2 Assay for GAL4 (Internal Marker) (AID 2282976; active means hit-call score of the fitted dose curve at least 0.9, where 1 is the maximum). Particulars: HepG2 Attagene TRANS GAL4 internal marker reporter. In outline:
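Fluorescence from capillary electrophoresis of labelled RT-PCR products quantifies reporter mRNA induction after 24 h dosing of HepG2 cells carrying transfected GAL4-UAS reporter transcription units. Vehicle DMSO serves as baseline.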

Experiment [17] deals with Nuclear receptor subfamily 1 group I member 3 (Homo sapiens) (UniProt Q14994). Nature of the experiment: ATG_CAR_TRANS: Attagene TRANS-FACTORIAL HepG2 Assay for human Constitutive Androstane Receptor (CAR) (AID 2282969; active means hit-call score of the fitted dose curve at least 0.9, where 1 is the maximum;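 further: activators raise reporter mRNA above DMSO so AC50 marks induction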). Particulars: HepG2 Attagene TRANS-FACTORIAL CAR reporter. In outline:
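Signal is reporter mRNA induction relative to DMSO, measured 24 h after dosing by RT-PCR with fluorescent primer extension and capillary electrophoresis. Human HepG2 liver cells carried transiently transfected chimeric NR-Gal4/GAL4-UAS reporter constructs.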

The target in experiment [18] is Steroid hormone receptor ERR1 (Homo sapiens) (UniProt P11474). Nature of the experiment: ATG_ERRa_TRANS: Attagene TRANS-FACTORIAL HepG2 Assay for human Estrogen-Related Receptor alpha (ERRa) (AID 2282971; active means hit-call score of the fitted dose curve at least 0.9, where 1 is the maximum). Particulars: HepG2 Attagene TRANS reporter, ERRa transactivation. In outline:
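HepG2 cells were transiently transfected with multiple GAL4-UAS reporter units, then dosed with compound for 24 h. Total RNA was reverse-transcribed, reporter cDNA PCR-amplified and fluorescently labelled, and fragments resolved by capillary electrophoresis; induction was compared with DMSO.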

Experiment [19] deals with X-box-binding protein 1 (Homo sapiens) (UniProt P17861). Nature of the experiment: ATG_Xbp1_CIS: Attagene CIS-FACTORIAL HepG2 Assay for human X-box Binding Protein 1 (XBP1) (AID 2282972). Conditions: HepG2 XBP1 cis-element reporter, Attagene multiplex; actives raise or lower the signal. The gist of the method:
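Reporter transcripts were quantified by RT-PCR with fluorescent primer extension and capillary electrophoresis after 24 h chemical exposure. Cells: transiently transfected HepG2 carrying cis-regulated reporter constructs; data fitted bidirectionally relative to DMSO.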

Experiment [20] in a line: ATG_PPRE_CIS: Attagene CIS-FACTORIAL HepG2 Assay for human Peroxisome Proliferator-activated Response Element (PPRE) (AID 2282958). Particulars: HepG2 PPRE cis-element reporter, Attagene transcription factor profiling; actives raise or lower the signal. In outline:
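HepG2 cells transiently transfected with multiplexed cis-element reporter units measure endogenous transcription factor activity. After 24 h compound exposure, reporter mRNA is quantified by RT-PCR, 6-FAM labeling, HpaI digestion and capillary electrophoresis; bidirectional fits are made against DMSO baseline.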

Chain of Signal transducer and activator of transcription 3 (Homo sapiens) (P40763 whole entry, looked up): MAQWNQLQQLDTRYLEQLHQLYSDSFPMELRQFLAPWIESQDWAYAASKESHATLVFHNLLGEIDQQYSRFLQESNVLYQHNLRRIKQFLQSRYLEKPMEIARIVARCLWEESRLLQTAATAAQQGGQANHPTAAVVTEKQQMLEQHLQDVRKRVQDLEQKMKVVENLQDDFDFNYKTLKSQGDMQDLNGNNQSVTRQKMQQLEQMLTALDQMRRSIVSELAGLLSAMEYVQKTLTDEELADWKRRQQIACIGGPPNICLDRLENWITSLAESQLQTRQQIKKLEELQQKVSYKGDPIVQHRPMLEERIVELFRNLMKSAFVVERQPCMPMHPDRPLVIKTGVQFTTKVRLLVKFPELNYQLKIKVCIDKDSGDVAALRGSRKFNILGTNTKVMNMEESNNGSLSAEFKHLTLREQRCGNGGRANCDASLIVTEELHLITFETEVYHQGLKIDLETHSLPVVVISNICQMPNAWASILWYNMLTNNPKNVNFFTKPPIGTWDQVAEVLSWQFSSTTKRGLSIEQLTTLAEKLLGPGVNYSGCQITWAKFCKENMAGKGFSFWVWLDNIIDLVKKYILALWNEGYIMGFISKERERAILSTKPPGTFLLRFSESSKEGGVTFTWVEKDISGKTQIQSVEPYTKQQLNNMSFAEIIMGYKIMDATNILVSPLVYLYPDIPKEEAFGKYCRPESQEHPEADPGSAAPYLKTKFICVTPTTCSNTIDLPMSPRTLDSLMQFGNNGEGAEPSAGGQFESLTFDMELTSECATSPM
Chain of Paired box protein Pax-6 (Homo sapiens) (P26367 whole entry, looked up): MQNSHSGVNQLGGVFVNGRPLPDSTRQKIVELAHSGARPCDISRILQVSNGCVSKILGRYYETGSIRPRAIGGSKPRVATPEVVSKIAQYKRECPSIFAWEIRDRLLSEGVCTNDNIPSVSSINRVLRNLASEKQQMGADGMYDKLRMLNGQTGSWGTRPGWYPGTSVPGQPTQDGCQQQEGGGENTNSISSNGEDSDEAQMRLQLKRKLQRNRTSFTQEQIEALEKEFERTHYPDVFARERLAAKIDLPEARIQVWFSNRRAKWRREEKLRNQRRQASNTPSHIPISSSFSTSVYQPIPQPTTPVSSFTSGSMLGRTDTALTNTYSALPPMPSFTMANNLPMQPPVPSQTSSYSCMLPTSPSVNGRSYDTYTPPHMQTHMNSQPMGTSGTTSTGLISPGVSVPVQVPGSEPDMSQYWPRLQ
Chain of Estrogen receptor (Homo sapiens) (P03372 whole entry, looked up, the tested form may be a part): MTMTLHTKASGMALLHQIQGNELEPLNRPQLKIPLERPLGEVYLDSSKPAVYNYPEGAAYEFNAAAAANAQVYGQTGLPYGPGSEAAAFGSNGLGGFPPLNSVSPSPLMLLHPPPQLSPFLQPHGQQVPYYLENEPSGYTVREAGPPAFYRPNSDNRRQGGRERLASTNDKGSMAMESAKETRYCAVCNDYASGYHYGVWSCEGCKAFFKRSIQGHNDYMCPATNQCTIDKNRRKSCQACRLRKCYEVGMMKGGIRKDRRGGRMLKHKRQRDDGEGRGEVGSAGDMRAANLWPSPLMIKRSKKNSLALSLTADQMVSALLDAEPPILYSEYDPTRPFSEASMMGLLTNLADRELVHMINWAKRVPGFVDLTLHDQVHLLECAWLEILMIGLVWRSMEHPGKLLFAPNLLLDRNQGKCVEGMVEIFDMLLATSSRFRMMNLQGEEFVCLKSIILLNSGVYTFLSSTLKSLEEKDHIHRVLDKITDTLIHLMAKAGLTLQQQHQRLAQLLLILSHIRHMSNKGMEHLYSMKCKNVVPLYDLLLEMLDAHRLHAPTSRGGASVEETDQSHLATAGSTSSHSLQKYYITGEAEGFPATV
Chain of X-box-binding protein 1 (Homo sapiens) (P17861 whole entry, looked up): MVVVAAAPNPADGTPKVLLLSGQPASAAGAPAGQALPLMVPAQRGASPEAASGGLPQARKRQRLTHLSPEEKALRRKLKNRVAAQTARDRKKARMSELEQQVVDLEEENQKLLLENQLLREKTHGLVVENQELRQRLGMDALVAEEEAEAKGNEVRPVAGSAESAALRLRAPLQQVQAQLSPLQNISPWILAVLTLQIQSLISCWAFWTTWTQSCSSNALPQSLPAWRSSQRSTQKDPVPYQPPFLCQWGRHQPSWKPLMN
Chain of Transcription factor Sp1 (Homo sapiens) (P08047 whole entry, looked up): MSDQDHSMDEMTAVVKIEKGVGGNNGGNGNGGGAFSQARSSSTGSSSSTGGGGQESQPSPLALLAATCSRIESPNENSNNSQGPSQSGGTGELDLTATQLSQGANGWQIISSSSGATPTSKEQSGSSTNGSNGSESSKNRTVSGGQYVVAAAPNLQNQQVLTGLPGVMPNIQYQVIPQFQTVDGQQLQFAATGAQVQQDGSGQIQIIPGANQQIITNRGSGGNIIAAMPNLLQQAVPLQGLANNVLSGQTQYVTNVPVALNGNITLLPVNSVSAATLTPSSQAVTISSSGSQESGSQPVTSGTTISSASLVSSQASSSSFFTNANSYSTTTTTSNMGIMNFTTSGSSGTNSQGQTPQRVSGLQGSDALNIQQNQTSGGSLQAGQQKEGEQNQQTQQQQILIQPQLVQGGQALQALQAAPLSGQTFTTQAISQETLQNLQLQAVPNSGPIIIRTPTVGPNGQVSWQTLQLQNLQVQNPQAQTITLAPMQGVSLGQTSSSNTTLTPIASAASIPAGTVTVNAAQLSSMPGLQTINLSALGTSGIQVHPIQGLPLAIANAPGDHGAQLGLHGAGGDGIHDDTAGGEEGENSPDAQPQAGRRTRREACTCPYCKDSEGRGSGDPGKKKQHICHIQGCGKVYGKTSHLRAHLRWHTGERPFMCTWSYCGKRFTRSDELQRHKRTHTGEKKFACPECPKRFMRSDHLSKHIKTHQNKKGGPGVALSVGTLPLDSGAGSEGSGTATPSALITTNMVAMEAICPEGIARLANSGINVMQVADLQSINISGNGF
Chain of Steroid hormone receptor ERR1 (Homo sapiens) (P11474 whole entry, looked up, the tested form may be a part): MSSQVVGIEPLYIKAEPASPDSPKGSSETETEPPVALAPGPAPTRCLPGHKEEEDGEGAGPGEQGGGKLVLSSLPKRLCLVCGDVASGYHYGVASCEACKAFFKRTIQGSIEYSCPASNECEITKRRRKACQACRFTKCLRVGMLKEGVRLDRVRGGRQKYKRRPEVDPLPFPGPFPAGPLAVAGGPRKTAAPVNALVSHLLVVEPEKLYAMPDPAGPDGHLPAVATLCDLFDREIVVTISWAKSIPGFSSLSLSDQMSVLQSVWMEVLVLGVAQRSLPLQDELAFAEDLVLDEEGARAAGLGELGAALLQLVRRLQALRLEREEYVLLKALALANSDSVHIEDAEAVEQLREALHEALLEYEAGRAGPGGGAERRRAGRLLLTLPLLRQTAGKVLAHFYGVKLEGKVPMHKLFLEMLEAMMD
Chain of Nuclear receptor subfamily 1 group I member 3 (Homo sapiens) (Q14994 whole entry, looked up, the tested form may be a part): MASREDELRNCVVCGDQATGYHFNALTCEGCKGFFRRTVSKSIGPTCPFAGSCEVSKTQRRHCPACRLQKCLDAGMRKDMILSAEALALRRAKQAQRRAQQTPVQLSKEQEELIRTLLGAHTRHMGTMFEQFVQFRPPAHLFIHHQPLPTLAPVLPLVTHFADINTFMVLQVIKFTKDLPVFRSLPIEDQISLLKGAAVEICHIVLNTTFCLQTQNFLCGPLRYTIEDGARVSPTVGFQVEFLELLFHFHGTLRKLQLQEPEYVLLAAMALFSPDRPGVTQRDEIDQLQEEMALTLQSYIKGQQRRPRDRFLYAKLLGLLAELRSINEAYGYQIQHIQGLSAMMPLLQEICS

As for `O=C(O)CCC(=O)O`, the outcome in experiment [1], in experiment [2], in [3], in experiment [4], in experiment [5] and in [6] was inactive. For the same compound, the call in experiment [7], in experiment [8], in experiment [9], in experiment [10], in experiment [11] and in experiment [12] was inactive. The outcome in experiment [13], in experiment [14], in experiment [15] and in experiment [16] was inactive.

Consider `C=C(C)OC(C)=O`, for which the outcome in [1], in experiment [2], in experiment [3], in experiment [4], in experiment [5] and in [6] was inactive. The compound was called inactive in [7], in experiment [8], in experiment [9], in experiment [10], in experiment [11] and in experiment [12]. For the same compound, the call in [13], in experiment [17], in [14], in [18], in experiment [19] and in experiment [16] was inactive.

Usually AC50 stands for the concentration at which the activity in the assay is half-maximal. As for `COc1ccc(C(=O)/C(Br)=C\C(=O)O)cc1`, the outcome in experiment [1], in experiment [3], in experiment [5], in experiment [7], in [8] and in [9] was inactive. Moreover, the outcome in experiment [10], in experiment [11], in experiment [12], in experiment [14], in experiment [18] and in experiment [19] was inactive. The half-maximal activity concentration (AC50) in experiment [2] is 57.1 µM (active); in experiment [4], 32.5 µM (active); in experiment [6], 59 µM (active); in experiment [13], 35.7 µM (active).

For `CC(C)(C)NC(=O)[C@H]1CC[C@H]2[C@@H]3CC[C@H]4NC(=O)C=C[C@]4(C)[C@H]3CC[C@]12C`, the result in [1], in experiment [2], in experiment [4], in experiment [5], in [6] and in experiment [7] was inactive. Further, the compound was classed as inactive in experiment [8], in experiment [9], in experiment [10], in experiment [11], in [12] and in [13]. Also, the compound was called inactive in experiment [14], in experiment [19], in experiment [15] and in experiment [16]. Besides, the concentration at half-maximal activity (AC50) in [3] was 14.1 µM (active).

As for `O=C1CCCCCCCCCCCN1`, the result in [1], in experiment [2], in experiment [4], in experiment [5], in experiment [6] and in experiment [7] was inactive. Further, the result in experiment [8], in experiment [9], in [10], in experiment [11], in [12] and in experiment [13] was inactive. The outcome in experiment [17], in [14], in experiment [19] and in experiment [16] was inactive. Further, the AC50 in experiment [3] was 8.77 µM (active).

With `CC1OC(=O)C(C)OC1=O` (stereo not drawn), the outcome in experiment [1], in experiment [2], in [3], in [20], in [5] and in experiment [6] was inactive. Moreover, the compound was classed as inactive in experiment [7], in [10], in [11], in experiment [12], in [13] and in experiment [14]. For the same compound, the compound was classed as inactive in [19] and in experiment [16].

In the case of `N#CC1(N)CCCCC1`, the result in [1], in [2], in experiment [3], in experiment [4], in experiment [5] and in experiment [6] was inactive. In addition, the compound was called inactive in experiment [7], in [8], in experiment [9], in experiment [10], in [11] and in [12]. Also, the result in experiment [13], in experiment [19] and in experiment [15] was inactive.
